Data taken from PubChem BioAssay (Tox21).
Records with an inconclusive call do not appear. Calls of active or inactive are those of the source. Unless noted, calls come from the whole dose curve; as a rule, active = well fitted curve in the direction sought with a large enough effect in the repeat runs; inconclusive = weak or mixed curves; inactive = no such curve, though single readings can be large; an effect the other way counts as inactive or inconclusive.

How the values were obtained:
[1] = Human pregnane X receptor (PXR) small molecule agonists, qHTS cell viability counter screen (AID 1346977); note: nearly all actives have a fitted effect of over 50% in size; note: potency is the fitted concentration of half-maximal effect
Outline: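 After a 5hr pre-incubation, PXR-Luc HepG2 cells received compounds plus positive control in DMSO and were kept 24hr at 37C. Cell viability was quantified by fluorescence from CellTiter-Fluor added for the final hour.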

[2] = Caspase-3/7 induction in HepG2 cells by small molecules, qHTS assay (AID 1346978); note: nearly all actives have a fitted effect of over 15% in size; note: potency is the fitted concentration of half-maximal effect
Outline: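 Caspase-3/7 induction was measured by Caspase-Glo 3/7 luminescence (30 min, room temperature) after a 17 hr compound exposure of wild-type HepG2 cells seeded at 2,000 per well and pre-incubated 5 hr.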

[3] = Caspase-3/7 induction in CHO-K1 cells by small molecules, qHTS cell viability counter screen (AID 1346979); note: nearly all actives have a fitted effect of over 35% in size; note: potency is the fitted concentration of half-maximal effect
Outline: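 Multiplexed with Caspase-Glo 3/7 in CHO-K1 cells, this counter screen added CellTiter-Fluor after 16hr of compound exposure and recorded fluorescence 1hr later.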

[4] = Caspase-3/7 induction in CHO-K1 cells by small molecules, qHTS assay (AID 1346980); note: nearly all actives have a fitted effect of over 15% in size; note: potency is the fitted concentration of half-maximal effect
Outline: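 Luminescent Caspase-Glo 3/7 read (30min, room temperature) quantified apoptosis induction. Cells were wild-type CHO-K1, treated with compound for 17hr at 37 C and 5% CO2.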

[5] = Caspase-3/7 induction in HepG2 cells by small molecules, qHTS cell viability counter screen (AID 1346981); note: nearly all actives have a fitted effect of over 30% in size; note: potency is the fitted concentration of half-maximal effect
Outline: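 HepG2, WT, 2,000 cells/well; 5 hr pre-incubation 37 C/5% CO2; compound pin-transferred from DMSO; 16 hr exposure; CellTiter-Fluor, 1 hr; fluorescence read.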

[6] = molecular target: Nuclear receptor subfamily 1 group I member 2 (Homo sapiens) (UniProt O75469); experiment: Human pregnane X receptor (PXR) small molecule agonists, qHTS assay (AID 1346982); note: nearly all actives have a fitted effect of over 35% in size; note: potency is the fitted concentration of half-maximal effect
Outline: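 Luciferase signal from ONE-Glo (30 min, room temperature) measured activation of hPXR-driven CYP3A4 reporter expression in PXR-Luc HepG2 cells treated with compounds for 24 hr at 37 C.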

[7] = molecular target: Nuclear receptor subfamily 1 group I member 2 (Rattus norvegicus) (UniProt Q9R1A7); experiment: Rat pregnane X receptor (rPXR) activation by small molecules, qHTS assay (AID 1346983); conditions: rPXR luciferase reporter cells, One-Glo luminescence, 24 h; max activation: hits give high values; note: nearly all actives have a fitted effect of over 20% in size
Outline: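 Luminescent readout (One-Glo luciferase, 30 min room temperature) followed 24 hr compound treatment at 37 C of rPXR cells plated 2,000 per well and preincubated 5hr; qHTS format with compounds delivered in DMSO.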

[8] = molecular target: Nuclear receptor subfamily 1 group I member 2 (Homo sapiens) (UniProt O75469); experiment: CYP3A4 induction through human pregnane X receptor (PXR) by small molecules, qHTS assay (AID 1346984); note: nearly all actives have a fitted effect of over 40% in size
Outline: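 Luminescence readout: luciferase signal after One-Glo (30 min, room temperature), following 3 h at 37C with 3uM final Luciferin-IPA P450 substrate. Cells were DPX-2 (HepG2, PXR/CYP3A4-luc co-transfected) dosed for 24 h.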

[9] = molecular target: Nuclear receptor subfamily 1 group I member 2 (Homo sapiens) (UniProt O75469); experiment: Human pregnane X receptor (PXR) activation by small molecules, qHTS assay (AID 1346985); note: nearly all actives have a fitted effect of over 40% in size; note: potency is the fitted concentration of half-maximal effect
Outline: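 DPX-2 cells (HepG2 co-transfected with a PXR response element and a CYP3A4-promoter luciferase construct) were seeded at 2,000 per well, rested 5 hr at 37C, then exposed to DMSO-dissolved compounds for 24 hr. Activation was read as luciferase luminescence.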

[10] = molecular target: Cytochrome P450 2D6 (Homo sapiens) (UniProt P10635); experiment: Cytochrome P450 Family 2 Subfamily D Member 6 (CYP2D6) small molecule antagonists: luciferase reporter qHTS assay (AID 1671196); note: nearly all actives have a fitted effect of over 50% in size; note: potency is the fitted concentration of half-maximal effect
Outline: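 Read-out is luminescence from luciferin formed by CYP2D6 turnover of a proluciferin substrate, recorded as relative luminescence units. Reactions ran 1 h at room temperature after NADPH regeneration solution was added.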

[11] = molecular target: Cytochrome P450 2C19 (Homo sapiens) (UniProt P33261); experiment: Cytochrome P450 Family 2 Subfamily C Member 19 (CYP2C19) small molecule antagonists: luciferase reporter qHTS assay (AID 1671197); note: nearly all actives have a fitted effect of over 65% in size; note: potency is the fitted concentration of half-maximal effect
Outline: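 Enzyme-substrate mix with proluciferin substrate (P450-Glo CYP2C19 system) preincubated with compounds 10 min at room temperature; NADPH regeneration solution added, 37C for 1 h; detection reagent stops reaction, luminescence read after 20 min. Ketoconazole positive control.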

[12] = molecular target: Cytochrome P450 2C9 (Homo sapiens) (UniProt P11712); experiment: Cytochrome P450 Family 2 Subfamily C Member 9 (CYP2C9) small molecule antagonists: luciferase reporter qHTS assay (AID 1671198); note: nearly all actives have a fitted effect of over 50% in size; note: potency is the fitted concentration of half-maximal effect
Outline: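 Enzyme-substrate mix preincubated with compound 10 min at room temperature; reaction started with NADPH regeneration solution, 1 h 37C. Luminescent luciferin product read after 20 min detection reagent.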

[13] = molecular target: Cytochrome P450 1A2 (Homo sapiens) (UniProt P05177); experiment: Cytochrome P450 Family 1 Subfamily A Member 2 (CYP1A2) small molecule antagonists: luciferase reporter qHTS assay (AID 1671199); note: nearly all actives have a fitted effect of over 50% in size; note: potency is the fitted concentration of half-maximal effect
Outline: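 P450-Glo CYP1A2, 1536-well qHTS: enzyme/proluciferin substrate + cpd (DMSO), 10 min RT; NADPH regen, 1 h RT; detection reagent, 20 min; luminescence, RLU.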

[14] = molecular target: Voltage-gated inwardly rectifying potassium channel KCNH2 (Homo sapiens) (UniProt Q12809); experiment: Human Ether-a-go-go-Related Gene (hERG) channel small molecule antagonists: fluorescence cell-based qHTS assay (AID 1671200); note: nearly all actives have a fitted effect of over 50% in size; note: potency is the fitted concentration of half-maximal effect
Outline: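 Cell line hERG-U2OS; dye FluxOR II, 1 h RT dark; Tl+ stimulus; ex 480/em 540 nm, read each second for 2 min.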

[15] = molecular target: Thyrotropin-releasing hormone receptor (Homo sapiens) (UniProt P34981); experiment: qHTS assay to identify small molecule agonists of the thyrotropin-releasing hormone receptor (TRHR) signaling pathway (AID 1346891; calls by dose curve;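 note: HEK293 cells expressing TRHR with calcium dye readout; series mostly up to about 58 µM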)
Outline: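 Overnight-plated (18 h, 37 °C, 5% CO2) TRHR-Hek293 cells; 2 h calcium dye at 37 °C; compound in DMSO; 3-min kinetic fluorescence read.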

[16] = molecular target: Cytochrome P450 3A4 (Homo sapiens) (UniProt P08684); experiment: Cytochrome P450 Family 3 Subfamily A Member 4 (CYP3A4) small molecule antagonists: luciferase reporter qHTS assay (AID 1671201); note: nearly all actives have a fitted effect of over 50% in size; note: potency is the fitted concentration of half-maximal effect
Outline: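 Room-temperature assay throughout: 10 min compound–enzyme/substrate preincubation, 1 h reaction after NADPH regeneration solution, 20 min detection. Luciferin formed from proluciferin substrate is quantified by luminescence.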
% is set by controls: 0 for no effect and ±100 for the full control effect.

Chain of Cytochrome P450 1A2 (Homo sapiens) (P05177 whole entry, looked up): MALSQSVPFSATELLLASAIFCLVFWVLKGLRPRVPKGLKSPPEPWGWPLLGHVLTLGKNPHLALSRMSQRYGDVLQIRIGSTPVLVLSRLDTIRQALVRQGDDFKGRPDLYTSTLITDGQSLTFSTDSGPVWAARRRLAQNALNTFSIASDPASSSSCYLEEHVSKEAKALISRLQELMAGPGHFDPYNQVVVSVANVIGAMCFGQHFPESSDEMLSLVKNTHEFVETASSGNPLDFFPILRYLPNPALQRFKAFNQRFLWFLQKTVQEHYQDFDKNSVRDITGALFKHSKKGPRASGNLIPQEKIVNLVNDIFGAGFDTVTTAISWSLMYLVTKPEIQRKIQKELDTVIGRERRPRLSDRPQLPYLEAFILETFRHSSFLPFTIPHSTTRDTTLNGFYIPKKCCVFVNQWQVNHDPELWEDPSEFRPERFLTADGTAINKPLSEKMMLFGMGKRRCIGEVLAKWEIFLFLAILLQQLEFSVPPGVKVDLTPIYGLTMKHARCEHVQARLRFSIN
Chain of Cytochrome P450 2C9 (Homo sapiens) (P11712 whole entry, looked up): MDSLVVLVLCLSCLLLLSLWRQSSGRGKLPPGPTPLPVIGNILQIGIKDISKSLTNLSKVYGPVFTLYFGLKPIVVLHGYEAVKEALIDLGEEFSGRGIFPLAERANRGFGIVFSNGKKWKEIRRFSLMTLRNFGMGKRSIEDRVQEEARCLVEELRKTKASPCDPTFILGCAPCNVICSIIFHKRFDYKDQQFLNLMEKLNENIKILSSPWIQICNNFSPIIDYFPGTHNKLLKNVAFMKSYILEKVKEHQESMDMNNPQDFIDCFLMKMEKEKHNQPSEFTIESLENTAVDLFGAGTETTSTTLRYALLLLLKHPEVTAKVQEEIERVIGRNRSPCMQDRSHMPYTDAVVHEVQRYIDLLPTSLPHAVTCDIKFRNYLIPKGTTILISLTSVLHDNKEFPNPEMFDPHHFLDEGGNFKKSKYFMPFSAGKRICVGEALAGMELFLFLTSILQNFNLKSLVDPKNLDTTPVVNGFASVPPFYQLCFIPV
Chain of Nuclear receptor subfamily 1 group I member 2 (Homo sapiens) (O75469 whole entry, looked up): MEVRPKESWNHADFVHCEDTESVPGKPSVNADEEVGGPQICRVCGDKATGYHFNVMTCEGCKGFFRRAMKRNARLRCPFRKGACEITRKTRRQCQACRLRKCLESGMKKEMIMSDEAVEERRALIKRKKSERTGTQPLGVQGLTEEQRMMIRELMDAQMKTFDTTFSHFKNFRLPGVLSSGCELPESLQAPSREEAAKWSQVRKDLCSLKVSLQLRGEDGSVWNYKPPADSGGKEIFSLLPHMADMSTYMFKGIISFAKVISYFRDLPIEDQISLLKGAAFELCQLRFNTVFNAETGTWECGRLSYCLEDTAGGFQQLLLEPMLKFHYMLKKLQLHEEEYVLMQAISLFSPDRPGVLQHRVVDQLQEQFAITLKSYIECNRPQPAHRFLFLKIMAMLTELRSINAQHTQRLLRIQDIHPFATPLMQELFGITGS
Chain of Voltage-gated inwardly rectifying potassium channel KCNH2 (Homo sapiens) (Q12809 whole entry, looked up): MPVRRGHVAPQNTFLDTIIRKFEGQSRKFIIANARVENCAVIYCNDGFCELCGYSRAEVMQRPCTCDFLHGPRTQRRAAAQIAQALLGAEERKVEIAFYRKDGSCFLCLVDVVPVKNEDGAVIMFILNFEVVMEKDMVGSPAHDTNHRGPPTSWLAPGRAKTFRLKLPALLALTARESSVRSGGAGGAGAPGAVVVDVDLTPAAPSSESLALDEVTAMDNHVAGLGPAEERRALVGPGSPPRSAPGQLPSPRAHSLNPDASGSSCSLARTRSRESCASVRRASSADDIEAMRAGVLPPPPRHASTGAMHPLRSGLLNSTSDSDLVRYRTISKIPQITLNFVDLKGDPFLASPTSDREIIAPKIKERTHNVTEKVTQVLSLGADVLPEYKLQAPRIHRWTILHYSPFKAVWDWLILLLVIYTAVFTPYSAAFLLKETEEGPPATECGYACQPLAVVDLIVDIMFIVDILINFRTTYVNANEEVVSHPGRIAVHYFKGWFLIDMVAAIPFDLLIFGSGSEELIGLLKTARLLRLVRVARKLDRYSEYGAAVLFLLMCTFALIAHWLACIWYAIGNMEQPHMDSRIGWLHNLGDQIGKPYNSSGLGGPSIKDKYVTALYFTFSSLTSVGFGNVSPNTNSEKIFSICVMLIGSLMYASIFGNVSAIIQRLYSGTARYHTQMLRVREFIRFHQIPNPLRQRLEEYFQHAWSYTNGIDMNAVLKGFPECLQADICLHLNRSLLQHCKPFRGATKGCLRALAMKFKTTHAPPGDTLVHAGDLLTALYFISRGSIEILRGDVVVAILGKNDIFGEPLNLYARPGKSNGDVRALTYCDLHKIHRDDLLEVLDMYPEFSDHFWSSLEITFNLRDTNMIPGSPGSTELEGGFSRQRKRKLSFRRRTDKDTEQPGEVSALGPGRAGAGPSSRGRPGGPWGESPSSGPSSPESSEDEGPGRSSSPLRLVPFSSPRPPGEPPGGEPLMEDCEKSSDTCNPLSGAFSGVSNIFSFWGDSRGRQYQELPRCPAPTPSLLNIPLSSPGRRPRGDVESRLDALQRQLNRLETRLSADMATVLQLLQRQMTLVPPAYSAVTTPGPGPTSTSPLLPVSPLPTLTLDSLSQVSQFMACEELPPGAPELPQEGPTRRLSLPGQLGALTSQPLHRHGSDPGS
Chain of Thyrotropin-releasing hormone receptor (Homo sapiens) (P34981 whole entry, looked up): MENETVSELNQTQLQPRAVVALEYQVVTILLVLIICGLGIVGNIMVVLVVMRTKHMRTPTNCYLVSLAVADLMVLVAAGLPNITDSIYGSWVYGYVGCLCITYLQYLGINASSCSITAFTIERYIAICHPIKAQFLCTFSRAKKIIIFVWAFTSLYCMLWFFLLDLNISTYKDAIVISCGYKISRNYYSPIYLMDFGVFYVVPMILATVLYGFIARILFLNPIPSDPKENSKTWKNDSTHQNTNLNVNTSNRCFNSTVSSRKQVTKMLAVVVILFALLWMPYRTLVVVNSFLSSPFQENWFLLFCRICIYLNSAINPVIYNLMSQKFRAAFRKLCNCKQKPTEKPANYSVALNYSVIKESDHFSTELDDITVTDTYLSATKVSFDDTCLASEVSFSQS
Chain of Cytochrome P450 2D6 (Homo sapiens) (P10635 whole entry, looked up): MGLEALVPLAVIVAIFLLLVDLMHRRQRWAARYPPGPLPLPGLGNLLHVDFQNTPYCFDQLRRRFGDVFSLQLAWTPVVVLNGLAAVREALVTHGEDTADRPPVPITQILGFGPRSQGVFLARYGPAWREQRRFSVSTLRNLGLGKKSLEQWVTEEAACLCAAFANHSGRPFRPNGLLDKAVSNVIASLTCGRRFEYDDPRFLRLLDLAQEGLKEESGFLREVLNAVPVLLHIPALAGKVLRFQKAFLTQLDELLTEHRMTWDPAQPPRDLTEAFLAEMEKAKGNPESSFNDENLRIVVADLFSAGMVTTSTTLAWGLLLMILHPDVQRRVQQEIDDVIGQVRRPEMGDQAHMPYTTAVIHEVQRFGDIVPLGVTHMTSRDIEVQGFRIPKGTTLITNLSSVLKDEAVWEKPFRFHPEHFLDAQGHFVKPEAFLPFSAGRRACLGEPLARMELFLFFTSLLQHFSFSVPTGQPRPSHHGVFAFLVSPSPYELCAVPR
Chain of Cytochrome P450 3A4 (Homo sapiens) (P08684 whole entry, looked up): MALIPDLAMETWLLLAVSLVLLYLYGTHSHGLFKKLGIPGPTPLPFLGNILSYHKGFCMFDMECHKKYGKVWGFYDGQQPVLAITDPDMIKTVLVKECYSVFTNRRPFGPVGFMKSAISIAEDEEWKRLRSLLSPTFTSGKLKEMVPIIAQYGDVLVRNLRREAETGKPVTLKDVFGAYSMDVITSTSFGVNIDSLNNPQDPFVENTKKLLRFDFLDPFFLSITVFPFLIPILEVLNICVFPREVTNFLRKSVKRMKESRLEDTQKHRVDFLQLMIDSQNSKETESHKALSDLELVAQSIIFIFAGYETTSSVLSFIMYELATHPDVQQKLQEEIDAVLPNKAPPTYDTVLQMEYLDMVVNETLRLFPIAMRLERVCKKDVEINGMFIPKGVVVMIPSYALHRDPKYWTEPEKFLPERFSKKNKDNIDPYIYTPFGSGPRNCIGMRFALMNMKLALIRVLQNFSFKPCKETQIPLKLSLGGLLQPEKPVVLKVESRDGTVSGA
Chain of Cytochrome P450 2C19 (Homo sapiens) (P33261 whole entry, looked up): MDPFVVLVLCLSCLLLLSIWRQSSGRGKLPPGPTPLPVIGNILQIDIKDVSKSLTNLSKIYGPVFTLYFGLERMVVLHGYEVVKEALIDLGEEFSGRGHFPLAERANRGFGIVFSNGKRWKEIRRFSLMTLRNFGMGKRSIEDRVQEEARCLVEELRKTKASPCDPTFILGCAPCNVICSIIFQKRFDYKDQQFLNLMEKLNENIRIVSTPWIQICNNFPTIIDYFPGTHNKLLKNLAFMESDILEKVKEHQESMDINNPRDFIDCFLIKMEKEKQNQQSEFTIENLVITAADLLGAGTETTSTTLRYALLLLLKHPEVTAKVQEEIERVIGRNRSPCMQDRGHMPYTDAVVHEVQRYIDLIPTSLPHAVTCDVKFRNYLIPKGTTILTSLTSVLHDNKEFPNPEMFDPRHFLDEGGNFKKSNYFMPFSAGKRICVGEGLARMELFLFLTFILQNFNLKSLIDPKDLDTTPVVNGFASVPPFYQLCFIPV
Chain of Nuclear receptor subfamily 1 group I member 2 (Rattus norvegicus) (Q9R1A7 whole entry, looked up): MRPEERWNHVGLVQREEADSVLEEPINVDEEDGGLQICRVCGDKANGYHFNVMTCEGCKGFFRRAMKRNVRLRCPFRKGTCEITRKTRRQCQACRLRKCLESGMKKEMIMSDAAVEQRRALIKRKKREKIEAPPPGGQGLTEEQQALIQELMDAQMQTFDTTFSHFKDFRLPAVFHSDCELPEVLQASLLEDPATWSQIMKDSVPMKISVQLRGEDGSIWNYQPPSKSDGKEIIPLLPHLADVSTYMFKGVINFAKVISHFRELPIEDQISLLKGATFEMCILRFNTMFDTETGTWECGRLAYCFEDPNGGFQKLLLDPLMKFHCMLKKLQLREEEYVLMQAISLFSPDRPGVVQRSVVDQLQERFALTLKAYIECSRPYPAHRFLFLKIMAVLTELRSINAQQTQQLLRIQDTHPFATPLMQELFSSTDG

CC(=O)OCC(=O)NCCCOc1cccc(CN2CCCCC2)c1
inactive: Potency [1] | Potency [2] | Potency [3] | Potency [4] | Potency [5] | Potency [6] | max activation [7] -1.53% | Potency [8] | Potency [9] | Potency [11] | Potency [12] | Potency [13] | Potency [14]
active: Potency [10] 15.5 µM

C[C@@H](O[C@H]1OCCN(Cc2n[nH]c(=O)[nH]2)[C@H]1c1ccc(F)cc1)c1cc(C(F)(F)F)cc(C(F)(F)F)c1
inactive: Potency [15] | Potency [4] | Potency [13]
active: Potency [2] 33.5 µM | Potency [3] 29.8 µM | Potency [10] 19.5 µM | Potency [11] 15.5 µM | Potency [12] 13.8 µM | Potency [14] 8.49 µM

CC(C)COCC(CN(Cc1ccccc1)c1ccccc1)N1CCCC1 (configuration not stated)
active: Potency [1] 29.8 µM | Potency [3] 29.8 µM | Potency [5] 29.8 µM | Potency [10] 0.0692 µM
inactive: Potency [15] | Potency [13]

CC(C)(C)CC(=O)OCC(=O)[C@@]1(O)CC[C@H]2[C@@H]3CCC4=CC(=O)C=C[C@]4(C)[C@H]3[C@@H](O)C[C@@]21C
inactive: Potency [15] | Potency [1] | Potency [2] | Potency [4] | Potency [13] | Potency [14]
active: Potency [10] 38.9 µM | Potency [11] 9.77 µM | Potency [12] 15.5 µM

c1csc(SSc2cccs2)c1
active: Potency [1] 27.3 µM | Potency [3] 34.4 µM | Potency [6] 9.69 µM | Potency [11] 5.03 µM | Potency [12] 5.03 µM | Potency [13] 31.7 µM
inactive: Potency [2] | Potency [5] | Potency [14] | Potency [16]

CCC(C)COC(C)=O (configuration not stated)
inactive: Potency [1] | Potency [2] | Potency [3] | Potency [4] | Potency [6] | Potency [10] | Potency [12] | Potency [13] | Potency [14]

C=CC(=O)[O-].C=CC(=O)[O-].[Zn+2]
inactive: Potency [1] | Potency [2] | Potency [3] | Potency [4] | Potency [5] | Potency [6] | Potency [14]
active: Potency [10] 34.8 µM | Potency [11] 27.6 µM | Potency [12] 61.8 µM

O=C1NCCN1CCO
inactive: Potency [1] | Potency [2] | Potency [3] | Potency [4] | Potency [5] | Potency [6] | Potency [10] | Potency [11] | Potency [12] | Potency [13] | Potency [14]

CCOc1cccc(-n2cc(C(=O)N3CCN(c4cc(C(=O)O)c5ccccc5c4)CC3)nc2-c2ccc(C)cc2)c1
inactive: Potency [2] | Potency [13]
active: Potency [3] 58.3 µM | Potency [4] 58.3 µM | Potency [11] 53.8 µM | Potency [12] 67.7 µM

CCCCCCCC/C=C\CCCCCCCCCCCC(=O)O
inactive: Potency [1] | Potency [2] | Potency [3] | Potency [4] | Potency [6] | Potency [10] | Potency [11] | Potency [12] | Potency [13] | Potency [14]

CCCCOc1ccc(OCCCN2CCOCC2)cc1
active: Potency [6] 21.1 µM | Potency [10] 27.5 µM
inactive: Potency [2] | Potency [3] | Potency [4] | Potency [5] | max activation [7] -1.82% | Potency [8] | Potency [9] | Potency [13] | Potency [16]

c1ccc(C[n+]2cccc3ccccc32)cc1
active: Potency [10] 3.17 µM | Potency [11] 39.9 µM
inactive: Potency [1] | Potency [2] | Potency [3] | Potency [4] | Potency [5] | Potency [6] | Potency [14] | Potency [16]

Nc1nnc(-c2ccc([N+](=O)[O-])o2)o1
inactive: Potency [2] | Potency [4] | Potency [6] | Potency [14] | Potency [16]
active: Potency [1] 27.3 µM | Potency [3] 54.5 µM | Potency [5] 68.6 µM | Potency [10] 39.9 µM | Potency [13] 39.9 µM

C[C@@H](CN(C)C)CN1c2ccccc2Sc2ccccc21
active: Potency [14] 9.52 µM
inactive: Potency [2] | Potency [4] | Potency [5] | Potency [9]

Cc1cccc(N(C)C(=S)Oc2ccc3c(c2)CCC3)c1
active: Potency [6] 10.6 µM | Potency [11] 1.74 µM | Potency [13] 10.2 µM
inactive: Potency [2] | Potency [3] | Potency [4] | Potency [5] | Potency [10] | Potency [14]

O=C=Nc1ccc(Cl)c(Cl)c1
inactive: Potency [1] | Potency [2] | Potency [3] | Potency [4] | Potency [10] | Potency [11] | Potency [14]
active: Potency [6] 26.9 µM | Potency [12] 39.3 µM | Potency [13] 35 µM | Potency [16] 31.2 µM

O=Cc1c2ccccc2c(Cl)c2ccccc12
inactive: Potency [1] | Potency [2] | Potency [4] | Potency [6] | Potency [10] | Potency [11] | Potency [14] | Potency [16]
active: Potency [3] 23.7 µM | Potency [13] 1.38 µM

CC1(CN2CCC(n3c(=O)[nH]c4ccccc43)CC2)OCc2ccccc2-n2cccc21 (configuration not stated)
inactive: Potency [2] | Potency [4] | Potency [8]
active: Potency [1] 29.8 µM | Potency [3] 29.8 µM | Potency [6] 29.8 µM | Potency [9] 4.47 µM | Potency [10] 2.45 µM | Potency [11] 21.9 µM | Potency [14] 8.49 µM

CC(=O)c1ccc([N+](=O)[O-])cc1
inactive: Potency [1] | Potency [2] | Potency [3] | Potency [4] | Potency [5] | Potency [12] | Potency [14] | Potency [16]
active: Potency [11] 63.4 µM | Potency [13] 40 µM

O=c1[nH]c2ccc(Cl)cc2o1
inactive: Potency [1] | Potency [2] | Potency [4] | Potency [5] | Potency [10] | Potency [12] | Potency [14]
active: Potency [11] 79.6 µM | Potency [13] 10 µM

O=C1Cc2ccccc2N1c1c(Cl)cccc1Cl
active: Potency [6] 9.69 µM | Potency [11] 11.2 µM | Potency [14] 19.5 µM | Potency [16] 17.8 µM
inactive: Potency [1] | Potency [2] | Potency [4] | Potency [13]

COc1ccccc1N1CCN(CC(O)COc2cccc3ccccc23)CC1 (configuration not stated)
inactive: Potency [2] | Potency [4]
active: Potency [10] 1.55 µM | Potency [14] 1.9 µM

CCCCC(CC)COP(=O)(O)O (configuration not stated)
inactive: Potency [1] | Potency [2] | Potency [3] | Potency [4] | Potency [5] | Potency [6] | Potency [10] | Potency [13] | Potency [14] | Potency [16]
active: Potency [11] 40.6 µM
